From the supplement of paper PMC9694430

Assays:
Assay in all cases: thermal shift delta Tm vs DMSO control; higher = stronger stabilization (binding)
Details in all cases: 12.5 µM; protein concentration 2 µM
LOC_OS01G01410-cb001 = tested on: LOC_OS01G01410-cb001
Procedure, shortened: (§1)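 Heating from 25°C to 95°C at 0.05°C/s, fluorescence was recorded for 19.5 μl wells of 2 μM E. coli-expressed, purified rice kinase domain in 100 mM potassium phosphate pH 7.5, 150 mM NaCl, 10% glycerol and 5 × SYPRO Orange with compound in DMSO. Boltzmann fits gave melting temperatures for this differential scanning fluorimetry assay. The shift reported is the mean of three replicates against the DMSO-only protein.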

LOC_OS01G02750-cb003 = tested on: LOC_OS01G02750-cb003
Procedure, shortened: as §1

LOC_OS01G10900-cb004 = tested on: LOC_OS01G10900-cb004
Procedure, shortened: as §1

LOC_OS01G13800-cb001 = tested on: LOC_OS01G13800-cb001
Procedure, shortened: as §1

LOC_OS01G14860-cb001 = tested on: LOC_OS01G14860-cb001
Procedure, shortened: as §1

LOC_OS01G21960-cb002 = tested on: LOC_OS01G21960-cb002
Procedure, shortened: as §1

LOC_OS01G48390-cb002 = tested on: LOC_OS01G48390-cb002
Procedure, shortened: as §1

LOC_OS01G51400-cb002 = tested on: LOC_OS01G51400-cb002
Procedure, shortened: as §1

LOC_OS01G52050-cb004 = tested on: T1, LOC_OS01G52050-cb004
T1 sequence (whole entry): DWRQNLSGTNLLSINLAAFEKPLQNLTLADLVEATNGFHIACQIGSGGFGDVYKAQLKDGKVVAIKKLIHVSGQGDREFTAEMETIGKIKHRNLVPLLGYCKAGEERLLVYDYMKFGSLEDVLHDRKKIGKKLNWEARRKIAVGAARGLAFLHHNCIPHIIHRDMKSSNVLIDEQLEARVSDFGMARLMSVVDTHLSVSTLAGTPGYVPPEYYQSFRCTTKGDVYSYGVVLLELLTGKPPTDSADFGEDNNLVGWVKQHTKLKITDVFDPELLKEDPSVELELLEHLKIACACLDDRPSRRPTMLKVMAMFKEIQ
Procedure, shortened: as §1

LOC_OS01G60330-cb001 = tested on: LOC_OS01G60330-cb001
Procedure, shortened: as §1

LOC_OS01G63280-cb003 = tested on: LOC_OS01G63280-cb003
Procedure, shortened: as §1

LOC_OS01G67340-cb003 = tested on: LOC_OS01G67340-cb003
Procedure, shortened: as §1

LOC_OS01G70970-cb002 = tested on: LOC_OS01G70970-cb002
Procedure, shortened: as §1

LOC_OS02G07810-cb001 = tested on: LOC_OS02G07810-cb001
Procedure, shortened: as §1

LOC_OS02G08530-cb003 = tested on: LOC_OS02G08530-cb003
Procedure, shortened: as §1

LOC_OS02G14120-cb001 = tested on: LOC_OS02G14120-cb001
Procedure, shortened: as §1

LOC_OS02G17970-cb001 = tested on: LOC_OS02G17970-cb001
Procedure, shortened: as §1

LOC_OS01G39600-cb002 = tested on: LOC_OS01G39600-cb002
Procedure, shortened: as §1

LOC_OS01G57100-cb003 = tested on: LOC_OS01G57100-cb003
Procedure, shortened: as §1

LOC_OS01G60700-cb002 = tested on: LOC_OS01G60700-cb002
Procedure, shortened: as §1
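Note: purified Escherichia coli-expressed rice kinase domain construct.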

Compound	thermal shift delta Tm (LOC_OS01G01410-cb001)	thermal shift delta Tm (LOC_OS01G02750-cb003)	thermal shift delta Tm (LOC_OS01G10900-cb004)	thermal shift delta Tm (LOC_OS01G13800-cb001)	thermal shift delta Tm (LOC_OS01G14860-cb001)	thermal shift delta Tm (LOC_OS01G21960-cb002)	thermal shift delta Tm (LOC_OS01G48390-cb002)	thermal shift delta Tm (LOC_OS01G51400-cb002)	thermal shift delta Tm (LOC_OS01G52050-cb004)	thermal shift delta Tm (LOC_OS01G60330-cb001)	thermal shift delta Tm (LOC_OS01G63280-cb003)	thermal shift delta Tm (LOC_OS01G67340-cb003)	thermal shift delta Tm (LOC_OS01G70970-cb002)	thermal shift delta Tm (LOC_OS02G07810-cb001)	thermal shift delta Tm (LOC_OS02G08530-cb003)	thermal shift delta Tm (LOC_OS02G14120-cb001)	thermal shift delta Tm (LOC_OS02G17970-cb001)	thermal shift delta Tm (LOC_OS01G39600-cb002)	thermal shift delta Tm (LOC_OS01G57100-cb003)	thermal shift delta Tm (LOC_OS01G60700-cb002)
COC(=O)[C@]12CCC(C)(C)C[C@H]1[C@H]1C(=O)C=C3[C@@]4(C)C=C(C#N)C(=O)C(C)(C)[C@@H]4CC[C@@]3(C)[C@]1(C)CC2 [Bardoxolone Methyl]	-2.64 °C	0 °C	-14.8 °C	-0.32 °C	-4.11 °C	-0.25 °C	-0.51 °C	-7.84 °C	-10.5 °C	-0.58 °C	-6.77 °C	-5.05 °C	-11 °C	0.28 °C	-2.07 °C	-4.67 °C	-0.5 °C			
FC(F)(F)c1ccc(Nc2nc3ccc(Oc4ccnc(-c5ncc(C(F)(F)F)[nH]5)c4)cc3[nH]2)cc1 [Raf265 derivative]	2.22 °C	8.8 °C	2.77 °C	3.55 °C	4.58 °C	3.8 °C	4.75 °C		8.78 °C	1.86 °C		0.26 °C	1.67 °C	2.01 °C	0.35 °C	0.25 °C	2.16 °C	6.13 °C	1.09 °C	-0.31 °C
O=C1Nc2ccc(I)cc2/C1=C/c1cc(Br)c(O)c(Br)c1	5.94 °C	0.5 °C	6.08 °C	2.56 °C	5.73 °C	5.54 °C	2.41 °C	0.7 °C	3.09 °C	7.94 °C			2.79 °C	3.4 °C	4.19 °C	5.66 °C	3.87 °C	25.1 °C	7.97 °C	2.48 °C
O=c1ccc2ccc(O)c(O)c2o1 [Daphnetin]	0.85 °C		0.22 °C	0.62 °C	0.62 °C	1.18 °C	0.92 °C	0.41 °C	0.08 °C	1.15 °C	0.68 °C	0.06 °C	0.05 °C	1.27 °C	1.2 °C	0.72 °C	1.06 °C	-0.43 °C	4.5 °C	1.06 °C
Cc1ccccc1-n1c(Cn2nc(-c3cccc(O)c3)c3c(N)ncnc32)nc2cccc(C)c2c1=O	0.31 °C	0.33 °C	0.02 °C	-0.2 °C	-0.04 °C	0.03 °C	0.39 °C	0.33 °C		0.24 °C	0.18 °C	0.86 °C	0.24 °C	1.1 °C	0.86 °C	-1.12 °C	-0.12 °C	-0.15 °C	1.41 °C	1.19 °C
CCc1ccc(/C=C2/SC(=S)NC2=O)cc1	1.69 °C	1.03 °C	2.03 °C	0.53 °C	1.38 °C	1.74 °C	0.63 °C	0.67 °C	1.47 °C	1.11 °C	0.27 °C	0.34 °C	1.39 °C	1.4 °C	1.74 °C	1.62 °C	1.54 °C		3.2 °C	2.87 °C
CC(=O)O/N=C1/C(c2c(O)[nH]c3cc(Br)ccc23)=Nc2ccccc21 [BIO-acetoxime]	2.35 °C	-1.15 °C	-2.37 °C		6.31 °C	0.48 °C	3.95 °C	0.25 °C	0.12 °C	0.36 °C	0.15 °C	-1.03 °C	-1.11 °C		2.87 °C	-2.97 °C		-0.05 °C	-10.7 °C	-0.6 °C
Cc1ccc(NC(=O)Nc2cc(C(F)(F)F)ccc2F)cc1Nc1ccc2c(c1)NC(=O)/C2=C\c1ccc[nH]1	0 °C	4.91 °C	-0.66 °C	3.11 °C	2.49 °C	4.16 °C	3.2 °C		4.68 °C	1.66 °C	2.05 °C	1.55 °C	1.83 °C	3.74 °C	-2.7 °C	0.57 °C	1.85 °C	2.94 °C	2.33 °C	0.91 °C
Cc1cc(F)c(Nc2ncnc3cc(OCc4ccccc4)ccc23)cc1O	0.8 °C	2.62 °C	0.6 °C	0.61 °C	0.45 °C	1.56 °C	1.2 °C	0.81 °C	0.77 °C	0.94 °C	1.25 °C	0.41 °C	0.6 °C	1.36 °C	1.46 °C	0.86 °C	1.59 °C	1.09 °C	1.8 °C	2.58 °C
O=C(Nc1ccc(-c2ccnc(Nc3ccc(N4CCOCC4)cc3)n2)cc1)C1CCCN1 (stereo not given)	-0.35 °C	-0.13 °C	0.59 °C	-0.02 °C	1.14 °C	1.5 °C	0.45 °C	0.18 °C	0.51 °C	0.51 °C	0.08 °C	-0.06 °C	0.39 °C	0.59 °C	0.66 °C	3.38 °C	0.54 °C		0.26 °C	1.22 °C
C=C[C@@](C)(/C=C/c1ccc(O)cc1)CCC=C(C)C [Bakuchiol]	1 °C	1.1 °C	1.06 °C	0.03 °C	0.91 °C	0.52 °C	0.85 °C	0.52 °C	3.47 °C	0.36 °C	0.51 °C	-0.02 °C	0.49 °C	-0.84 °C	0.6 °C	0.29 °C	0.27 °C	0.57 °C	-0.4 °C	0.05 °C
